Assay outcomes (PubChem)
Anthrax LF prot – anthrax lethal factor protease inhibition. P15917. multiplex microsphere protease cleavage assay, LF. inhibition, % at 10 µM. 360,000 compounds, 0.12% hits. AID 588501; further: plate controls were buffer without enzyme for full effect and enzyme alone for no effect
Autofluor counter – compound fluorescence in toxin protease inhibitor counterscreen | compound autofluorescence counterscreen, microsphere flow cytometry; hits give high values | fluorescence intensity (test concentration not listed) | 360,000 compounds, 3.1% hits | AID 624483; in the data active means fluorescence intensity above about 16000; inconclusive means no clear call, values can overlap the other calls
BoNT A protease – blocks Botulinum neurotoxin A light chain protease; multiplex microsphere protease substrate cleavage, flow cytometry; inhibition, % at 10 µM; AID 588499; 360,000 compounds, 0.17% hits; further: plate controls were buffer without enzyme for full effect and enzyme alone for no effect
BoNT-F LC inh – blocks Botulinum neurotoxin F light chain protease | Multiplex microsphere protease cleavage assay, flow cytometry | AID 588497 | 360,000 compounds, 0.22% hits | inhibition, % at 10 µM; in the data active means inhibition above about 35%, passing the limit was not always enough; inconclusive means no clear call, values can overlap the other calls; further: plate controls were buffer without enzyme for full effect and enzyme alone for no effect
Vc quorum ag – induces V. cholerae light production without autoinducers; activation, % at 18.7 µM; 350,000 compounds, 0.16% hits; V. cholerae BH1578 lux reporter, luminescence, 6 h; AID 588436; in the data active means activation mostly above about 9.7%, no sharp cut-off; inconclusive means no clear call, values can overlap the other calls; inactive means mostly below about 3.7%
* hit, by the source's call; i = inactive; ? = inconclusive; . = no result shown. The list is not random: actives were taken first. Their share in the collection is about 3.5%. Unless noted, no stated cut-off is given here; in the data, active means inhibition above about 30%; inconclusive means no clear call, values can overlap the other calls; inactive means below that.

SMILES | Anthrax LF prot | Autofluor counter | BoNT A protease | BoNT-F LC inh | Vc quorum ag
CCOC(=O)c1c(-n2c(C)cc(C=O)c2C)sc2c1CCCC2 | -4 | 22089* | 0 | 0 | 1
Cc1nnc(SCC(=O)c2ccc(Cl)cc2)n(N)c1=O | 2 | 4383 | 0 | -5 | -1
CCOc1ccc(NC(=O)C2C3CC/C=C\CCC32)cc1 (stereo unspecified) | -18 | 4757 | 5 | ? | 0
OC(c1ccc(CN2CCCCC2)cc1)c1ncc(-c2ccccc2F)[nH]1 (stereo unspecified) | -3 | 3495 | 0 | -8 | -1
O=C(O)CCN1C(=O)/C(=C/c2ccc(-c3nc4ccccc4s3)o2)SC1=S | 19 | 3505 | 17 | -1 | -5
CC(C)(C)OC(=O)N1CSC[C@H]1C(=O)NC[C@H](CC(=O)O)c1ccc(Cl)cc1 | 23 | 3560 | -1 | -2 | -1
CC1(c2cccs2)CC(c2cccs2)=C(C#N)C(=O)N1 (stereo unspecified) | -1 | 22806* | -2 | -5 | 0
CC(C)N=C(NS(=O)(=O)c1ccc(Br)cc1)c1ccc(Cl)cc1 | 1 | 3090 | 0 | -2 | 0
COc1ccc(Cn2c(/C=C/c3ccccc3)nc3ccccc32)cc1 | 2 | 24328* | -1 | -4 | i
CCCCCN(C(=O)NC(=O)Nc1ccc(C)cc1)S(=O)(=O)c1ccccc1 | 0 | 2418 | -1 | -12 | 0
Cc1ccc(S(=O)(=O)NC(CC(=O)O)c2ccco2)cc1 (stereo unspecified) | -5 | 16531* | ? | -2 | 0
COc1ccc(C(=O)c2cn[nH]c2-c2cc(Cl)ccc2O)cc1 | 0 | 16806* | -1 | 2 | -1
CCCCCCN1C=CC=C/C1=C\C=C(C#N)C#N | . | . | . | . | -1
O=C1C(=O)c2cccc3cccc1c23 | -2 | 2088 | 1 | 2 | 0
CCOC(=O)c1c(/N=C/c2c(O)n(-c3ccccc3F)c(=S)[nH]c2=O)sc2c1CCCC2 | 56* | 3294 | 57* | 24 | 5
CNc1snc(C)c1C(=O)OCC(=O)NCc1ccccc1OC | -4 | 3531 | 0 | -2 | i
CCN(CC)C(=O)Cn1cc(S(=O)(=O)CC(=O)NC2CCCCC2)c2ccccc21 | -4 | 4452 | 0 | 2 | 0
Cc1nnc(NC(=O)C2CCN(c3nnnn3-c3ccccc3)CC2)s1 | -4 | 21118* | ? | 3 | i
O=c1cc(N2CCN(c3ccccc3)CC2)[nH]c(=O)n1-c1ccccc1Cl | -2 | 21259* | -4 | -6 | 0
C[C@H](CO)N1C[C@H](C)[C@@H](CN(C)C(=O)NC2CCCCC2)Oc2ccc(NC(=O)C3CCCCC3)cc2C1=O | -7 | 3117 | 0 | -2 | i
CC(=O)COC(=O)C1=NN(c2ccccc2)C(=O)CC1 | 19 | 3639 | 3 | ? | 1
CSC1=NC(C)(C)C=C(/C=C/c2ccc(Cl)cc2Cl)N1 | -8 | 4456 | 0 | 1 | 0
COc1ccc(OCCn2ccnc2)cc1 | -7 | 3725 | -4 | -5 | i
O=C(CCCn1c(=S)[nH]c2cc3c(cc2c1=O)OCO3)N1CCN(c2ncccn2)CC1 | -2 | 20894* | ? | 4 | i
CC(C)C(=O)Nc1nc(-c2ccccc2)ns1 | -7 | 22460* | ? | 3 | -3
SMILES | Anthrax LF prot | Autofluor counter | BoNT A protease | BoNT-F LC inh | Vc quorum ag
COC(=O)c1c(-c2ccccc2)noc1C | 3 | 3128 | 0 | -3 | -2
COC(=O)c1ccc(COc2cccc(OC)c2)o1 | -9 | 22471* | 1 | -3 | 0
Cc1c(C(=O)N2CCN(c3ccccn3)CC2)oc2ccccc12 | -12 | 22383* | 3 | 1 | i
CC(C)=C(NC(=O)c1ccccc1)C(=O)NC(Cc1ccccc1)C(=O)O (stereo unspecified) | 3 | 3004 | -1 | -24 | 15*
COc1ccc(S(=O)(=O)N2CCCOC2CNC(=O)C(=O)NCc2ccccc2C)cc1 (stereo unspecified) | -5 | 3752 | 0 | -2 | -1
O=C(Nc1cnn(Cc2ccc(Cl)cc2Cl)c1)c1cc(-c2cccs2)on1 | 1 | 8281 | 0 | -9 | 0
CCOC(=O)c1sc(=S)n(-c2ccc(C)cc2)c1N | -2 | 4173 | -4 | -18 | 1
O=C(OCc1ccccc1Cl)c1ccccc1C(=O)c1ccccc1 | -4 | 22408* | 1 | 0 | i
Cc1ccc(-c2nc3cc(C)c(Br)c(C)n3c2Cc2ccsc2)cc1 | 1 | 6312 | 1 | -4 | .
Cc1cnn(C(=O)c2oc3ccccc3c2C)c1 | 2 | 22067* | 3 | 7 | i
CC1C(=O)C(C)C(c2cc(Cl)ccc2O)NC1c1cc(Cl)ccc1O (stereo unspecified) | -2 | 4148 | 2 | ? | -1
CCN(c1ccccc1)c1ncnc2c1cnn2-c1ccccc1 | -4 | 5231 | 0 | -5 | 0
Cc1cc(-c2ccccc2)nc(N2CCC(C(=O)NC(C)C)CC2)n1 | -4 | 16521* | -2 | -5 | -1
COc1ccccc1Oc1ccc2c(c1)C(=O)N(c1ccc(O)cc1)C2=O | 3 | 2846 | 0 | -4 | -1
COc1cc(C2=NOC(C(=O)N3CCOCC3)C2)cc(OC)c1OC (stereo unspecified) | -2 | 24903* | ? | -6 | -2
CC1CCCCC1NC(=O)C1CCN(S(=O)(=O)N2CCCCCC2)CC1 (stereo unspecified) | -14 | 18939* | 10 | 11 | 0
Cc1cccc(NC(=O)CSc2ncnc3sc(C)cc23)c1 | -5 | 3033 | -3 | -6 | -1
Cc1cccc(Cn2ncc(Cl)c(Cl)c2=O)c1 | 1 | 16414* | 0 | 0 | -1
CC1(NC(=O)COc2ccccc2-c2ccccc2)CCS(=O)(=O)C1 (stereo unspecified) | -5 | 16681* | 0 | -4 | i
Cc1c(Nc2cc(=O)oc3ccccc23)c(=O)n(-c2ccccc2)n1C | 8 | 6676 | -1 | -7 | 17*
COc1ccc(NC(=O)c2c(C(F)(F)F)nn(C)c2SCc2ccccc2Cl)cc1 | 1 | 19414* | 2 | -1 | i
COc1ccc(N(CC(=O)N2CCc3ccccc3C2)S(C)(=O)=O)cc1OC | -1 | 16881* | -2 | -7 | i
CS(=O)(=O)N1CCCC(C(=O)Nc2ccc3c(c2)OCCO3)C1 (stereo unspecified) | -5 | 4955 | -1 | -4 | i
COc1cccc(NC(=O)C(NCCC(C)C)c2ccccc2)c1 (stereo unspecified) | -6 | 9704 | -1 | -18 | .
Cc1cc(NC(=O)CSc2nc3ccccc3c(=O)n2CCCC(=O)NCc2ccccc2)n[nH]1 | -2 | 16651* | -2 | -10 | 1
SMILES | Anthrax LF prot | Autofluor counter | BoNT A protease | BoNT-F LC inh | Vc quorum ag
CCc1nc2ccc(C(=O)N(CC)CCN(C)C)cn2c1N(C)C(=O)c1cccc(OC)c1 | -6 | 3907 | 0 | -5 | -1
CN1CCN(C(=O)c2ccc3c(=O)n(Cc4ccc(Cl)cc4)c(=S)[nH]c3c2)CC1 | -2 | 20632* | -1 | -2 | 0
COc1ccc(OCC(O)CNC(=O)c2ccc(OC)cc2)cc1 (stereo unspecified) | -2 | 2605 | 0 | -1 | 0
COCCNC(=O)C1(C)CCCN(C(=O)c2ccc3c(c2)CCO3)C1 (stereo unspecified) | -3 | 2942 | 0 | -2 | 0
COc1ccc(CCN(Cc2cc3cccc(C)c3[nH]c2=O)C(=O)NC2CCCCC2)cc1OC | 1 | 23128* | 0 | -1 | -1
CS(=O)(=O)N(CC(=O)Nc1cccc(Cl)c1Cl)c1ccccc1 | 4 | 6023 | 0 | -2 | i
CC(C)N(C)c1ncnc2c1ncn2[C@H]1CN(Cc2ccc3c(c2)OCO3)C[C@@H](CO)O1 | -7 | 3804 | 0 | -3 | 0
